Rows were chosen to be rich in hits. Some 10% of all compounds tested hit in one or more screens of this group.
RORg inh – ROR gamma (mouse) transcription inhibition; Potency, µM (series often up to 53.6 µM), usual class: inhibitors; P51450; actives 5.4% (n = 310,000); AID 2551; Drosophila S2 Gal4-RORgamma UAS-luciferase reporter, 20 h; note: nearly all actives have a fitted effect of over 60% in size
Target sequence (P51450 whole entry, looked up, the tested form may be a part): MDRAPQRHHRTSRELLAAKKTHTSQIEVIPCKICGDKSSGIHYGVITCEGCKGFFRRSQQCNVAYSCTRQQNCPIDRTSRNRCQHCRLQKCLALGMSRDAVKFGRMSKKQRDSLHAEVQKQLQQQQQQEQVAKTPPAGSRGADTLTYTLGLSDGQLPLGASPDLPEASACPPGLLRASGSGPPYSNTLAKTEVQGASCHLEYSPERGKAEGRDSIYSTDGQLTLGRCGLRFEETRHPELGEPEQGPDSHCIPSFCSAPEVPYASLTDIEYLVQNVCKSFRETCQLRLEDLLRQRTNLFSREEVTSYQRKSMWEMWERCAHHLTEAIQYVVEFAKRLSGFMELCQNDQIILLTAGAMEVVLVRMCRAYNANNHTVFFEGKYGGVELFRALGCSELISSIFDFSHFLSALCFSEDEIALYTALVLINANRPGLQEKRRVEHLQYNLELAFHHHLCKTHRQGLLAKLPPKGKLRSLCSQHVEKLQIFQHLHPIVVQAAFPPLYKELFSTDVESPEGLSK
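Read-out: Photinus luciferase luminescence; inhibitors lower reporter signal. Insect Schneider cells with Gal4-ROR gamma fusion under metallothionein promoter, UAS reporter; 700 uM final copper sulfate induction, 20 hr, ambient temperature.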
SW480 rerep – induces DNA re-replication in SW480 colon adenocarcinoma cells. SW480 DNA re-replication, Hoechst DNA content imaging, 48 h. Potency, µM (titrated, usually from 46.1 µM), usual class: activators. actives 1.8% (n = 340,000). AID 624297; note: nearly all actives have a fitted effect of over 55% in size
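Treated cells incubate 48 hr (37 C, 5% CO2), are stained 40 min with Hoechst, and nuclear fluorescence is enumerated; a rise in nuclei with high DNA signal marks re-replication.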
MCF10A rerep – induces DNA re-replication in MCF 10a normal breast cells; MCF 10A DNA re-replication, Hoechst nuclear intensity, 48 h; actives 2.9% (n = 350,000); Potency, µM (titrated, usually from 46.1 µM), hits mostly activators; note: nearly all actives have a fitted effect of over 50% in size
VP16 counter – Gal4-VP16 reporter inhibition counter-screen. Drosophila S2 Gal4-VP16 UAS-luciferase, luminescence, 20 h. Potency, µM (highest dose often 53.6 µM), most hits filed as inhibitors. actives 3.5% (n = 310,000);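 note: Gal4-VP16 expression switched on by copper sulfate through the metallothionein promoter; nearly all actives have a fitted effect of over 50% in size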
ELG1 DNA repair – blocks ELG1-dependent DNA repair in HEK293T cells; HEK293T ELG1-luciferase reporter, luminescence, 16 h; DNA damage induced by 5-fluorouridine; Potency, µM (series often up to 46.1 µM), hits mostly inhibitors; actives 2.3% (n = 330,000); note: nearly all actives have a fitted effect of over 55% in size
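5-Fluorouridine DNA damage + compound/DMSO, 2,000 cells/well, 16 h, 37 °C/5% CO2. ONE-Glo, 30 min RT, luminescence. Readout = decrease in reporter signal.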
Each line names hits and unclear results; the compound was inactive in the other large screens. Calls come from the whole dose curve; as a rule, active = well fitted curve in the direction sought with a large enough effect; inconclusive = small, poorly fitted or top-dose-only effect, or another doubt; inactive = no such curve, though single readings can be large; an effect the other way counts as inactive or inconclusive.

O=C(Nc1cc(-c2nc3ccccc3s2)ccc1Cl)c1ccc2c(c1)OCO2	MCF10A rerep 9.2µM, ELG1 DNA repair inconclusive
Cc1cc(=O)n2nc(N3CCC(C(=O)NCCc4ccc(Cl)cc4)CC3)sc2n1	none
Cc1oc(-c2cccs2)nc1CN1CCN(CCC(C)C)C(CCO)C1 (stereo not given)	SW480 rerep inconclusive, MCF10A rerep 23.1µM
Cn1c(C(C#N)C(=O)c2sc3ccccc3c2Cl)nc2ccccc21 (stereo not given)	RORg inh 1.78µM, VP16 counter 4.47µM
Cc1cccc(C(=O)NC(=S)N2CCN(C)CC2)c1	RORg inh 1.26µM, VP16 counter 8.91µM
Cc1cc(C)c2c(N)c3cccc(C)c3nc2n1	SW480 rerep 16µM, MCF10A rerep 21µM, ELG1 DNA repair inconclusive
CCc1cc(C(=O)NCC(C)(C)N2CCOCC2)sc1C	none (no result: RORg inh, VP16 counter)
COc1ccc2c(-c3ccccc3)cc(N3CCOCC3)nc2c1	MCF10A rerep 21µM
CC(C)CCOc1ccc(-c2c(=O)n(OCc3ccc([N+](=O)[O-])cc3)c3ccccc3[n+]2[O-])cc1	RORg inh inconclusive, SW480 rerep inconclusive, MCF10A rerep 1.8µM
O=C1OCCN1C(=O)[C@H]1[C@H](c2ccccc2)C(c2ccc(F)cc2)=NN1c1ccc(Br)cc1	SW480 rerep 23µM, MCF10A rerep 9.2µM
CCCCC(=O)Nc1ccc(C(=O)NNC(=S)NC(=O)c2ccco2)cc1	ELG1 DNA repair inconclusive
c1ccc(C(NCCNC(c2ccccc2)c2ccccc2)c2ccccc2)cc1	RORg inh 13µM, MCF10A rerep inconclusive, VP16 counter inconclusive
Oc1c(Br)cc(/C=N/Nc2nncc3ccccc23)cc1Br	MCF10A rerep 21µM, ELG1 DNA repair inconclusive
CC1(C)Cc2c(sc3c2c(=N)n(Cc2ccco2)c(=O)n3Cc2ccc(F)cc2)CO1	VP16 counter inconclusive, ELG1 DNA repair 18.4µM
CN1C(=O)/C(=C\c2ccccc2F)Sc2ccc(C(=O)NC3CCN(Cc4ccccc4)CC3)cc21	SW480 rerep 21µM, MCF10A rerep inconclusive, VP16 counter inconclusive, ELG1 DNA repair inconclusive
CN(NS(=O)(=O)c1ccc(Cl)cc1)c1ncc(C(F)(F)F)cc1Cl	RORg inh 2.24µM, VP16 counter 3.16µM
CCCCC/C=C\C/C=C\C/C=C\C/C=C\CCCCCC(=O)NCCc1ccc(O)c(O)c1	none (no result: SW480 rerep, MCF10A rerep, ELG1 DNA repair)
O=c1c(Oc2ccccc2F)coc2cc(OCc3cnn(-c4ccccc4)c3)ccc12	ELG1 DNA repair inconclusive
Cc1cc(C)nc(SCc2nnc(SCC(=O)Nc3nc(-c4ccccc4)cs3)n2-c2ccccc2)n1	none
c1ccc(-c2nc(-c3ccco3)n3ccccc23)cc1	RORg inh inconclusive, SW480 rerep inconclusive, MCF10A rerep 21µM, VP16 counter inconclusive
COc1cc(OC)cc(C(=O)Oc2ccc(/C=N/Nc3nc4ccccc4s3)cc2OC)c1	RORg inh 10µM, MCF10A rerep inconclusive, ELG1 DNA repair inconclusive
COc1ccc(-c2n[nH]c(=S)n2N)c(OC)c1	none
CCC(NC(=O)OCc1ccccc1)C(=O)Oc1ccc2ccc(=O)oc2c1 (stereo not given)	MCF10A rerep inconclusive
CC(/C=N/n1c(-c2ccc(C)cc2)n[nH]c1=S)=C\c1ccco1	RORg inh 2.8µM, MCF10A rerep inconclusive, VP16 counter 2.8µM
O=C(CN1C(=O)c2ccc([N+](=O)[O-])cc2C1=O)Nc1ccccc1N1CCCC1	none (no result: RORg inh, VP16 counter)
COc1ccc(C(=O)/C=C/c2ccc(O)cc2)c(O)c1CC=C(C)C	RORg inh 4µM, MCF10A rerep 23µM, VP16 counter 7.9µM
Cc1ccccc1OCC(=O)Nc1ccncc1	RORg inh inconclusive, VP16 counter 11.2µM, ELG1 DNA repair inconclusive
OC(Cn1cnnc1)c1ccccc1 (stereo not given)	none
O=C(O)CCCCCCCCCCCc1ccccc1	none
O=C1C(c2ccccc2)C2C=CC(C2)N1O (stereo not given)	none (no result: RORg inh, VP16 counter, ELG1 DNA repair)
CCCc1cc(=O)[nH]c(Nc2ccc(N3CCCCC3)cc2)n1	ELG1 DNA repair inconclusive
O=C(NCCc1cccc(F)c1)C1CCC(=O)N(CCCc2ccccc2)C1 (stereo not given)	none
CC1=NN(c2ccccc2)C(=O)C1N=Nc1ccccc1 (stereo not given)	RORg inh inconclusive, ELG1 DNA repair inconclusive
C/C(=N/NC(=O)CNC(=O)CCc1ccccc1)c1ccc(Cl)cc1	none
O=C(O)c1ccc(Sc2nnc(-c3cccc(Br)c3)o2)c([N+](=O)[O-])c1	none
Cc1ccc(C(C)NC(=S)NCc2ccc(F)cc2)cc1C (stereo not given)	RORg inh 3.55µM, SW480 rerep inconclusive, MCF10A rerep inconclusive, VP16 counter 5.01µM
Cc1cc(N2CCCC2)ccc1/C=C1\NC(=S)N(C)C1=O	VP16 counter 2.51µM, ELG1 DNA repair inconclusive
CCOC(=O)c1sc(NC(=O)c2ccccc2)cc1C	RORg inh inconclusive, ELG1 DNA repair inconclusive
COc1ccccc1OCC(=O)Nc1oc(-c2ccccc2)c(-c2ccccc2)c1C#N	MCF10A rerep inconclusive
COc1ccc(OC)c2[nH]c(C(=O)N/N=C/c3ccccc3O)cc12	RORg inh 3.98µM, SW480 rerep inconclusive, MCF10A rerep inconclusive, VP16 counter 5.01µM, ELG1 DNA repair inconclusive
O=c1[nH]c2ccccc2c2oc(CCl)nc12	MCF10A rerep 21µM, ELG1 DNA repair inconclusive
Cc1ccc(S(=O)(=O)N2CCOCC2)cc1C(=O)NC1CCSc2ccccc21 (stereo not given)	SW480 rerep inconclusive
CCOc1ccc(C(=S)NC2CCCCC2)cc1OCC	none (no result: RORg inh, VP16 counter)
COc1ccc(C)cc1S(=O)(=O)n1cnc(C)c1	none
Fc1ccccc1/C=N/Nc1nc2ccccc2o1	RORg inh 6.31µM, VP16 counter 11.2µM, ELG1 DNA repair inconclusive
O=C(CCC(=O)Nc1ccc(Br)cc1)N/N=C/c1ccccc1O	RORg inh inconclusive, SW480 rerep inconclusive, VP16 counter inconclusive, ELG1 DNA repair inconclusive
CC(C)CC1=NN(C(=O)c2ccco2)C(O)(C(F)(F)F)C1 (stereo not given)	RORg inh 6.3µM, VP16 counter 14µM
O=C(Nc1ccc(SC(F)F)cc1)C1=CC=CN2CCS(=O)(=O)N=C12	ELG1 DNA repair inconclusive (no result: RORg inh, VP16 counter)
O=C(CSc1nc2ccccc2s1)N/N=C/c1ccco1	none
